Bioassay records deposited in PubChem BioAssay by National Center for Advancing Translational Sciences (NCATS).
Cruzain noTriton – inhibitors of Trypanosoma cruzi cruzain without detergent | P25779 | purified cruzain, Z-FR-AMC fluorescence, no detergent | Potency, µM, without a hit: max response, negative = inhibition, usual class: inhibitors | 200,000 compounds, 2.3% hits;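 further: plate controls were enzyme without inhibitor for no effect and buffer without enzyme for full effect; nearly all actives have a fitted effect of over 40% in size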
Target sequence (P25779 123-467 limits assumed): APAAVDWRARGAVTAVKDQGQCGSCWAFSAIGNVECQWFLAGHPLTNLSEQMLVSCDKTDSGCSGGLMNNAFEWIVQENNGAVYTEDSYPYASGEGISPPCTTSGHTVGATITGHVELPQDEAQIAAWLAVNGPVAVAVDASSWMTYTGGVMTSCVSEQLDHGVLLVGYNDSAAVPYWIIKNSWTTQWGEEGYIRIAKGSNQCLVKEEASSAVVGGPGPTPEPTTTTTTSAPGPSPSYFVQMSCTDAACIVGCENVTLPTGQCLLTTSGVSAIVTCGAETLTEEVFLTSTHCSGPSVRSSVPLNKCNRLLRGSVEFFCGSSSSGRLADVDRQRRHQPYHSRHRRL
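Detergent-free condition (0.00005% Triton X-100) in acetate buffer pH 5.5 with DTT. 1.5 nM enzyme and compound were pre-mixed 15 min, then 2 uM Z-FR-AMC substrate added; reaction progress from fluorescence change between first and third reads (60 s).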
Cruzain Triton – cruzain (T. cruzi) inhibition with detergent. purified cruzain, Z-FR-AMC fluorescence, 0.01% Triton. P25779. 200,000 compounds, 0.43% hits. Potency, µM, without a hit: max response, negative = inhibition, actives largely listed as inhibitors;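 further: plate controls were neutral wells for no effect and buffer without enzyme for full effect; nearly all actives have a fitted effect of over 40% in size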
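Purified cruzain (1.5 nM final) was preincubated with compounds for 15 min at room temperature in 100 mM sodium acetate pH 5.5, 5 mM DTT, 0.01% Triton X-100. Reaction started with 2 uM Z-FR-AMC; AMC fluorescence change over 60 s gave activity.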
Active calls of the source: *. In the library only some 2.6% were active in any assay of this set; here they are far more common. The call rests on the fitted dose curve; in most records, active means well fitted curve in the direction sought with a large enough effect; inconclusive means small, poorly fitted or top-dose-only effect, or another doubt; inactive means no such curve, though single readings can be large; an effect the other way counts as inactive or inconclusive. Potency means the concentration at half of the fitted maximal effect.

`Cc1c(/C=N/NC(=O)c2ccccc2O)c2ccccn2c1C(=O)c1ccc(F)cc1` gave Cruzain noTriton 25µM* and Cruzain Triton -12%.
For COc1cc2c(cc1NC(=S)Nc1cccc3ccccc13)oc1ccccc12 the results were Cruzain noTriton 10µM* and Cruzain Triton -8%.
`COc1cccc(C(=O)Nc2nc(-c3ccc(S(=O)(=O)N4CCOCC4)cc3)cs2)c1` gave Cruzain noTriton inconclusive and Cruzain Triton 0%.
COCCN1C=C(C(=O)OC)C(c2cc(Br)c(OC)c(OC)c2)C(C(=O)OC)=C1 was read as Cruzain noTriton inconclusive and Cruzain Triton 22µM*.
O=C(CN1CCOCC1)Nc1nc(-c2ccc3c(c2)CCN3S(=O)(=O)c2ccccc2)cs1 was read as Cruzain noTriton inconclusive and Cruzain Triton -1%.
For COc1ccc(-c2coc3cc4oc(=O)cc(-c5ccccc5)c4cc23)cc1F the results were Cruzain noTriton 10µM* and Cruzain Triton 1%.
For Cc1ccccc1-c1ccc2ncnc(NCc3cccs3)c2c1 the results were Cruzain noTriton -5% and Cruzain Triton inconclusive.
For CCOC(=O)N1CCN(CCC(=O)c2ccc(Cl)cc2)CC1 the results were Cruzain noTriton 13µM* and Cruzain Triton 14µM*.
Screening O=c1ccsn1Cc1ccccc1 returned Cruzain noTriton 13µM* and Cruzain Triton inconclusive.
COc1ccc(C(=O)Nc2cc(Cl)ccc2Cl)c(OC)n1 was read as Cruzain noTriton -17% and Cruzain Triton 1%.
`CSCCC(NC(=O)c1ccccc1)C(=O)OCC(=O)Nc1ccc(C)c(Cl)c1` (stereo unspecified) gave Cruzain noTriton -14% and Cruzain Triton 14µM*.
`Cc1cccc(OCCn2c(CCCO)nc3ccccc32)c1` gave Cruzain noTriton 3% and Cruzain Triton 2%.
For Cc1cccc(C)c1NC(=O)COc1ccc2c(C)c(Cc3ccccc3)c(=O)oc2c1C the results were Cruzain noTriton 13µM* and Cruzain Triton -4%.
For CCc1ccc(NCc2cc3ccc(OC)cc3n(CC(=O)Nc3ccc(F)cc3F)c2=O)cc1 the results were Cruzain noTriton -30% and Cruzain Triton -3%.
For O=C(CCC(=O)N1CC2CCCN2c2ccccc21)NCc1ccccc1F (stereo unspecified) the results were Cruzain noTriton 19% and Cruzain Triton 0%.
For O=C(CSc1ccc(-c2nc3ccccc3[nH]2)cn1)Nc1ccc(S(=O)(=O)N2CCCC2)cc1 the results were Cruzain noTriton 32µM* and Cruzain Triton -4%.
For COc1ccc(-c2nn(-c3ccccc3)cc2/C=C/C(=O)OCC(=O)Nc2cccc(C#N)c2)cc1 the results were Cruzain noTriton 32µM* and Cruzain Triton 0%.
CC(C)(C)C(=O)Nc1cc(-c2cccc(Br)c2)nn1-c1ccccc1 was read as Cruzain noTriton 11% and Cruzain Triton -2%.
Screening CCOc1cc(CNC(=O)c2ccc(C)c(NC(=O)c3nsc4ccccc34)c2)ccc1OC returned Cruzain noTriton -8% and Cruzain Triton -1%.
Screening COc1ccc(OC)c(-c2csc(-c3c(N)c(C(=O)c4ccc(Cl)cc4)n4ccccc34)n2)c1 returned Cruzain noTriton -22% and Cruzain Triton -1%.
For COc1nc(Nc2ccc([N+](=O)[O-])cc2)nc(NC(C)C)n1 the results were Cruzain noTriton -19% and Cruzain Triton -14%.
COc1ccc(C(=O)N/N=C/c2sc3ccccc3c2O)cc1 was read as Cruzain noTriton -14% and Cruzain Triton -3%.
For CC1=C(C(=O)Nc2ccccc2C)C(c2ccncc2)n2nc(SCc3ccccc3)nc2N1 (stereo unspecified) the results were Cruzain noTriton -16% and Cruzain Triton 0%.
Screening CN1/C(=C\C(=S)NC(=O)c2cccc(Br)c2)C(C)(C)c2ccccc21 returned Cruzain noTriton inconclusive and Cruzain Triton 3.5µM*.
`CC1CCCCN1CCCNC(=O)Cn1ncc2c3ccccc3n(Cc3ccccc3F)c2c1=O` (stereo unspecified) gave Cruzain noTriton inconclusive and Cruzain Triton -2%.
`O=C(Nc1ccc(Br)cc1)c1ccc(F)c(S(=O)(=O)N2CCc3ccccc32)c1` gave Cruzain noTriton inconclusive and Cruzain Triton 0%.
Cc1cccc(Cn2cc(C(=O)Nc3ccc(S(N)(=O)=O)cc3)ccc2=O)c1 was read as Cruzain noTriton 29% and Cruzain Triton -2%.
CCOC(=O)c1c(NC(=O)c2cnn3c2NC(c2cccc(OC)c2)CC3C(F)(F)F)sc2c1CCCC2 (stereo unspecified) was read as Cruzain noTriton 3.2µM* and Cruzain Triton -1%.
Screening CCOc1ccccc1CNC(=O)c1oc2c(c1C)-c1nn(Cc3cccc(Cl)c3)cc1CC2 returned Cruzain noTriton 16% and Cruzain Triton -3%.
`COc1ccc(-c2ccc(NS(=O)(=O)c3ccc(F)c(C(F)(F)F)c3)cc2)nn1` gave Cruzain noTriton 4% and Cruzain Triton 0%.
For COc1cccc(N2CCN(C(=O)c3cnn(-c4ccccc4Cl)c3C3CCN(C(=O)OC(C)(C)C)CC3)CC2)c1 the results were Cruzain noTriton inconclusive and Cruzain Triton -11%.
For CCOCCSc1nc2c(c(-c3cccs3)c1C#N)CC/C2=C/c1cccs1 the results were Cruzain noTriton 16µM* and Cruzain Triton -5%.
`Cc1cccc(CSc2nc3c([nH]c4ccccc43)c(=O)n2C)c1` gave Cruzain noTriton -15% and Cruzain Triton 0%.
CCCN(CCC)C(=O)c1c[nH]c2ccc(S(=O)(=O)N(C)c3ccc(Cl)cc3)cc2c1=O was read as Cruzain noTriton -1% and Cruzain Triton 1%.
`CCC(C)C(=O)Nc1nc(C)c(-c2csc(Nc3cc(OC)ccc3OC)n2)s1` (stereo unspecified) gave Cruzain noTriton -20% and Cruzain Triton -6%.
Screening O=C(CCS(=O)(=O)c1ccc(Br)s1)Nc1cc(C(F)(F)F)cc(C(F)(F)F)c1 returned Cruzain noTriton -2% and Cruzain Triton -15%.
Cc1ccc2nc(/C(C#N)=C/c3ccc(-c4ccc(F)cc4F)o3)[nH]c2c1 was read as Cruzain noTriton 10µM* and Cruzain Triton -12%.
For O=C(COC(=O)/C=C/c1nc2ccccc2s1)Nc1cccc(Cl)c1Cl the results were Cruzain noTriton 10µM* and Cruzain Triton -2%.
CCOC(=O)C1=C(CSc2nc3ccccc3s2)NC(=O)NC1c1ccc(OC)cc1 (stereo unspecified) was read as Cruzain noTriton 25µM* and Cruzain Triton -3%.
Screening COc1cc(NC(=O)c2c(C)oc3ncnc(N4CCCCC4)c23)cc(OC)c1 returned Cruzain noTriton 14% and Cruzain Triton -1%.
For COc1ccccc1OCc1nc2ccccc2n1Cc1ccccc1 the results were Cruzain noTriton -9% and Cruzain Triton -4%.
CCCSc1oc(-c2ccco2)nc1S(=O)(=O)c1ccc(Cl)cc1 was read as Cruzain noTriton 1% and Cruzain Triton -26%.
For COc1ccc2c(c1)C1=NN(/C(C)=C/C(C)=O)C(c3ccc(F)cc3)C1CC2 (stereo unspecified) the results were Cruzain noTriton -1% and Cruzain Triton -5%.
For CC(C)c1ccccc1NC(=O)COC(=O)Cc1ccsc1 the results were Cruzain noTriton -2% and Cruzain Triton -3%.
Screening COc1cccc(C(=O)N(Cc2nc(-c3ccc(Cl)cc3)no2)C(C)C)c1OC returned Cruzain noTriton inconclusive and Cruzain Triton -6%.
O=C(Oc1ccc2c(c1)O/C(=C\c1ccncc1)C2=O)c1ccccc1 was read as Cruzain noTriton 7% and Cruzain Triton -21%.
For CCc1c(C)sc2c1CCN(C(=O)Nc1ccccc1C(F)(F)F)C2c1ccccc1 (stereo unspecified) the results were Cruzain noTriton -12% and Cruzain Triton -6%.
